Outcome and AC50 data for 6 molecules are collected here from PubChem BioAssay (EPA / NIEHS).

SMILES strings stand for the structures. Values joined by “and” are separate entries in the source; they are usually repeats but may differ in a detail not shown here. Equal entries are not always repeated. Inconclusive results are not listed. More than one record can exist for a structure, and the calls need not agree. Active and inactive are the calls of the source. The calls were made as follows, unless noted: active = hit-call score of the fitted dose curve at least 0.9, where 1 is the maximum; inconclusive = response in the unintended direction; inactive = score below 0.9.

Read-out in test [1]: sulfotransferase 2A1 (SULT2A1), SULT2A1 (gene 6822)
Nature of the test: LTEA_HepaRG_SULT2A1: Life Technologies and Expression Analysis (LTEA) Assay for sulfotransferase 2A1 (SULT2A1) using HepaRG (AID 2283531; active = hit-call score of the fitted dose curve at least 0.9, where 1 is the maximum; inactive = score below 0.9). The settings on record: mRNA level, 48 h; actives raise or lower the signal. Put shortly:
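Gene-expression endpoint in a human liver cell line: SULT2A1 mRNA change after 48 h chemical treatment, curves fitted in both directions relative to 0.5% DMSO vehicle. Concentrations spanned eight half-log steps from 100 uM.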

Read-out in test [2]: Transforming Growth Factor (TGFA), TGFA (gene 7039)
Kind of test: LTEA_HepaRG_TGFA: Life Technologies and Expression Analysis (LTEA) Assay for Transforming Growth Factor (TGFA) using HepaRG (AID 2283532; active = hit-call score of the fitted dose curve at least 0.9, where 1 is the maximum; inactive = score below 0.9). Conditions: mRNA level, 48 h; actives raise or lower the signal. Put shortly:
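HepaRG (human liver line), 48 h exposure, 8 conc. half-log down from 100 uM, 0.5% DMSO vehicle, duplicates; serum-free induction medium. TGFA mRNA by TaqMan qRT-PCR, ACTB/GAPDH/POLR2A normalization; gain/loss fit vs DMSO.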

Read-out in test [3]: Transforming Growth Factor (TGFB1), TGFB1 (gene 7040)
Kind of test: LTEA_HepaRG_TGFB1: Life Technologies and Expression Analysis (LTEA) Assay for Transforming Growth Factor (TGFB1) Transporter using HepaRG (AID 2283533; active = hit-call score of the fitted dose curve at least 0.9, where 1 is the maximum; inactive = score below 0.9). Conditions: mRNA level, 48 h; actives raise or lower the signal. Put shortly:
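Eight-point concentration-response (max 100 uM, half-log) in HepaRG under serum-free induction conditions, 48 h. TGFB1 mRNA by qRT-PCR, housekeeping-normalized.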

Read-out in test [4]: TIMP1, TIMP1 (gene 7076)
Nature of the test: LTEA_HepaRG_TIMP1: Life Technologies and Expression Analysis (LTEA) Assay for TIMP1 using HepaRG (AID 2283534; active = hit-call score of the fitted dose curve at least 0.9, where 1 is the maximum; inactive = score below 0.9;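 as to Outcome: TaqMan qRT-PCR signal normalized to ACTB GAPDH and POLR2A housekeeping genes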). The settings on record: mRNA level, 48 h; actives raise or lower the signal. In outline: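 TIMP1 induction or repression in HepaRG cells after 48 h chemical exposure (eight concentrations, highest 100 uM), assessed by normalized qRT-PCR with bidirectional fitting to DMSO controls.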

Read-out in test [5]: Tumor necrosis factor receptor 1 (TNFRSF1A), TNFRSF1A (gene 7132)
Kind of test: LTEA_HepaRG_TNFRSF1A: Life Technologies and Expression Analysis (LTEA) Assay for Tumor necrosis factor receptor 1 (TNFRSF1A) using HepaRG (AID 2283535; active = hit-call score of the fitted dose curve at least 0.9, where 1 is the maximum; inactive = score below 0.9). The settings on record: mRNA level, 48 h; actives raise or lower the signal. Put shortly: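 Assay uses 48 h chemical treatment of differentiated HepaRG monolayers, tested in duplicate at eight concentrations from 100 uM downward in 0.5% DMSO. mRNA is normalized to ACTB, GAPDH and POLR2A, with induction or suppression fitted relative to vehicle.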

Read-out in test [6]: Thyroid Hormone Responsive (THRSP), THRSP (gene 7069)
Kind of test: LTEA_HepaRG_THRSP: Life Technologies and Expression Analysis (LTEA) Assay for Thyroid Hormone Responsive (THRSP) using HepaRG (AID 2283536; active = hit-call score of the fitted dose curve at least 0.9, where 1 is the maximum; inactive = score below 0.9). The settings on record: mRNA level, 48 h; actives raise or lower the signal. Put shortly:
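mRNA induction or loss relative to 0.5% DMSO vehicle was fitted bidirectionally across an eight-point curve whose highest exposure was 100 uM. Human HepaRG liver cells received chemicals in duplicate over 48 h before RNA extraction.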

Read-out in test [7]: Cellular tumor antigen p53 (Homo sapiens) (UniProt P04637)
Kind of test: LTEA_HepaRG_TP53: Life Technologies and Expression Analysis (LTEA) Assay for Tumor Protein P53 (TP53) using HepaRG (AID 2283537; active = hit-call score of the fitted dose curve at least 0.9, where 1 is the maximum; inactive = score below 0.9). The settings on record: mRNA level, 48 h; actives raise or lower the signal. Put shortly: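 Read-out is TP53 transcript level by microfluidic qRT-PCR, normalised to three housekeeping genes and fitted bidirectionally against DMSO. Human HepaRG cells received compounds for 48 h, highest concentration 100 uM.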

Read-out in test [8]: UDP glucuronosyltransferase (UGT1A1), UGT1A1 (gene 54658)
Kind of test: LTEA_HepaRG_UGT1A1: Life Technologies and Expression Analysis (LTEA) Assay for UDP glucuronosyltransferase (UGT1A1) using HepaRG (AID 2283538; active = hit-call score of the fitted dose curve at least 0.9, where 1 is the maximum; inactive = score below 0.9). Conditions: mRNA level, 48 h; actives raise or lower the signal. Put shortly:
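Readout is UGT1A1 transcript level by qRT-PCR, normalized to three housekeeping genes, after 48 h chemical treatment of HepaRG cells. Concentrations ran from 100 uM down in half-log steps with 0.5% DMSO, and gain or loss relative to DMSO was fitted.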

Read-out in test [9]: X-box binding protein 1 (XBP1), XBP1 (gene 7494)
Kind of test: LTEA_HepaRG_XBP1: Life Technologies and Expression Analysis (LTEA) Assay for X-box binding protein 1 (XBP1) using HepaRG (AID 2283540; active = hit-call score of the fitted dose curve at least 0.9, where 1 is the maximum; inactive = score below 0.9). Conditions: mRNA level, 48 h; actives raise or lower the signal. In outline:
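Eight concentrations (half-log, highest 100 uM, 0.5% DMSO) tested in duplicate on HepaRG cells over 48 h in serum-free induction medium; qRT-PCR of XBP1 normalised to ACTB, GAPDH, POLR2A.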

Test [10] in a line: LTEA_HepaRG_LDH_cytotoxicity: Cytotoxicity Assessment in the Life Technologies and Expression Analysis (LTEA) Assay (AID 2283563).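 As to AC50: LDH activity released into spent culture medium as a marker of cell death.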 Put shortly: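 Spent-medium LDH after 48 h chemical exposure of HepaRG cells in serum-free induction medium; eight concentrations, half-log dilutions from 100 uM, duplicate wells, fitted upward relative to 0.5% DMSO.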
A short description of test [11]: ATG_XTT_Cytotoxicity: Cytotoxicity Assessment in the Attagene TRANS-FACTORIAL HepG2 Assay (AID 2283584). In outline: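 24 h chemical exposure of reporter-transfected HepG2; XTT signal loss vs DMSO indicates cytotoxicity.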
Test [12] is described as follows: TOX21_p53_BLA_p2_viability: Viability Assessment in the Tox21 HCT-116 p53 Agonism Beta-lactamase Assay, Phase 2 (AID 2283591).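 Also: compound exposure lasted 16 h at 37 °C; actives lower the ATP signal meaning cytotoxicity.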 Put shortly: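 Cytotoxicity readout: CellTiter-Glo ATP luminescence, 30 min at room temperature, after the beta-lactamase read. Cells were HCT116 exposed 16 h at 37C to compounds pin-transferred at 217-fold dilution from DMSO stocks.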

Test [13] concerns the target Cellular tumor antigen p53 (Homo sapiens) (UniProt P04637). Kind of test: TOX21_p53_BLA_p2_ratio: Tox21 HCT-116 p53 Agonism Beta-lactamase Assay, Ratio, Phase 2 (AID 2283592). Put shortly: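 Human colon HCT116 cells with an inducible p53 beta-lactamase reporter are exposed to test chemicals for 16 h at 37C. Reporter induction is read as the 460/530 nm emission ratio after CCF4-AM loading, normalized to DMSO.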

Test [14] is described as follows: TOX21_p53_BLA_p3_viability: Viability Assessment in the Tox21 HCT-116 p53 Agonism Beta-lactamase Assay, Phase 3 (AID 2283593).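 Also: cells exposed to compound for 16 h before reading.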 In outline:
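Cellular ATP was quantified by CellTiter-Glo luminescence, read after 30 min at room temperature. Beforehand, HCT116 cells (4000/well) received compound 5 h post-seeding, 217-fold diluted from DMSO, then incubated 16 h at 37C.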

Test [15] concerns the target Cellular tumor antigen p53 (Homo sapiens) (UniProt P04637). Kind of test: TOX21_p53_BLA_p3_ratio: Tox21 HCT-116 p53 Agonism Beta-lactamase Assay, Ratio, Phase 3 (AID 2283596). Put shortly: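 HCT116 p53-bla cells (4000/well) given compound in DMSO (217-fold dilution) after 5 h, incubated 16 h at 37C. CCF4-AM substrate 2 h at room temperature; 460/530 nm emission ratio, gain fitted against DMSO.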

Test [16] can be described thus: TOX21_p53_BLA_p4_viability: Viability Assessment in the Tox21 HCT-116 p53 Agonism Beta-lactamase Assay, Phase 4 (AID 2283597).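 Also: hits lower the luminescence signal meaning cytotoxicity.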 Put shortly: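 Luminescent ATP readout (CellTiter-Glo, 30 min, room temperature) in the same wells as the p53 bla ratio. HCT116 cells were treated for 16 h at 37C with DMSO-dissolved compounds.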
In test [17] the target is Cellular tumor antigen p53 (Homo sapiens) (UniProt P04637). Nature of the test: TOX21_p53_BLA_p5_ratio: Tox21 HCT-116 p53 Agonism Beta-lactamase Assay, Ratio, Phase 5 (AID 2283599). Put shortly:
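Beta-lactamase reporter ratio (blue 460 nm over green 530 nm, 405 nm excitation) after 2 h CCF4-AM loading, in HCT-116 cells exposed 16 h at 37 C to compounds pinned at 217-fold dilution. Increases relative to DMSO baseline scored.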

Read-out in test [18]: UDP glucuronosyltransferase (UGT1A6), UGT1A6 (gene 54578)
Kind of test: LTEA_HepaRG_UGT1A6: Life Technologies and Expression Analysis (LTEA) Assay for UDP glucuronosyltransferase (UGT1A6) using HepaRG (AID 2283539; active = hit-call score of the fitted dose curve at least 0.9, where 1 is the maximum; inactive = score below 0.9). Conditions: mRNA level, 48 h; actives raise or lower the signal. Put shortly: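 Measures mRNA change in HepaRG hepatic cells exposed 48 h to chemicals (eight-point, maximum 100 uM, 0.5% DMSO vehicle) in serum-free induction medium. Expression normalized to endogenous controls; DMSO served as negative control and baseline.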

A short description of test [19]: TOX21_p53_BLA_p5_viability: Viability Assessment in the Tox21 HCT-116 p53 Agonism Beta-lactamase Assay, Phase 5 (AID 2283600). In outline: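 Seeded cells (4000/well) settle 5 h before compound addition. Plates then incubate 16 h at 37C, receive FRET substrate for 2 h, and finally CellTiter-Glo, with luminescence measured after a 30 min room-temperature incubation.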

Test [20] has as its target Cellular tumor antigen p53 (Homo sapiens) (UniProt P04637). Kind of test: TOX21_p53_BLA_p4_ratio: Tox21 HCT-116 p53 Agonism Beta-lactamase Assay, Ratio, Phase 4 (AID 2283601). In outline: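 Signal is the blue/green (460nm/530nm) ratio of cleaved versus uncleaved CCF4-AM substrate, read after 2 h substrate loading. Cells were HCT116 carrying the p53-responsive beta-lactamase reporter, dosed 16 h at 37C, 5% CO2; CellTiter-Glo measured in parallel.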

Sequence of Cellular tumor antigen p53 (Homo sapiens) (P04637 whole entry, looked up): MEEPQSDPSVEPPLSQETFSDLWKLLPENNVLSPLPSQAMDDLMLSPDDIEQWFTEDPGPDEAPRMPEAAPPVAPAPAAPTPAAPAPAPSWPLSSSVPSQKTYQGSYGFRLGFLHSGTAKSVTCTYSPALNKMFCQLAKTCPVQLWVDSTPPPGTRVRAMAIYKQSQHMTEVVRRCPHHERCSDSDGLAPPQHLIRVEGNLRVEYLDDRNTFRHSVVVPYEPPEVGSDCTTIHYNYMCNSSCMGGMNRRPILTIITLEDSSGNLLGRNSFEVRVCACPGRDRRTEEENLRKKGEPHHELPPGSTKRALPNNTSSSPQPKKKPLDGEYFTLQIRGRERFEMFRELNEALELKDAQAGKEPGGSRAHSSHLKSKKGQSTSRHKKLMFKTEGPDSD

Turning to `COc1cc(C=O)cc2c1[C@H](COC(N)=O)[C@]1(OC(C)=O)ON2C[C@H]2[C@@H]1N2C(C)=O`, the molecule was called inactive in [1], in test [5], in test [6], in [7], in test [9] and in [11]. Also, the molecule was classed as inactive in test [12], in test [14] and in test [16]. Also, the AC50 is 1.46 µM (active) in [2]; 3.38 µM (active) in [3]; 2.63 µM (active) in test [4]; 24.6 µM (active) in test [8]; 1.54 µM (active) in test [10]; 0.249 µM (active) in test [13]. For the same molecule, the figures for the AC50 in test [15] and in [17] were 0.56 µM (active) and 0.546 µM (active), respectively.
As to `C=CCc1ccc2c(c1)OCO2`, the molecule was called inactive in [1], in test [2], in test [4], in [5], in [6] and in test [7]. Besides, the molecule was classed as inactive in test [8], in [18], in [9], in test [10], in [12] and in [13]. For the same molecule, the molecule was called inactive in [14], in test [15], in [16], in test [17] and in test [19].
On to `O=C(Nc1ccccc1)c1ccccc1I`, for which the molecule was classed as inactive in test [1], in test [2], in test [4], in test [5] and in [18]. The AC50 is 50 µM (active) in test [3]; 27.1 µM (active) in test [6]; 13.1 µM (active) in test [8]; 13.2 µM (active) in test [9]; 40.5 µM (active) in [10].
`CCC(C)c1ccc(O)cc1` (stereo not given): the call in [1], in test [2], in test [4], in test [5], in test [6] and in test [7] was inactive. Moreover, the result in test [8], in test [18], in test [9], in test [10], in test [11] and in test [12] was inactive. The result in [13], in test [14], in test [15], in test [16], in test [17] and in test [19] was inactive. Moreover, the outcome in test [20] was inactive.
On to `CCN(CC)N=O`, for which the molecule was called inactive in test [1], in test [2], in test [4], in test [5], in test [6] and in test [7]. The call in test [8], in test [18], in test [9], in test [10], in [11] and in [12] was inactive. Moreover, the outcome in [13], in test [14], in [15], in test [16], in [17] and in test [19] was inactive. Besides, in test [20], the result was inactive.
With `ClC1=C(Cl)C2(Cl)C3C(Cl)C=CC3C1(Cl)C2(Cl)Cl` (stereo not given), the molecule was classed as inactive in [1], in [2], in test [3], in [4], in test [5] and in test [6]. Also, the call in test [18], in test [9], in test [10], in test [11], in [12] and in test [13] was inactive. The result in test [15], in test [16], in test [17], in test [19] and in [20] was inactive. For the same molecule, the AC50 was 14.1 µM (active) in [7]; 2.86 µM (active) in test [8]; 85.9 µM (active) in [12]; 46.1 µM (active) and 69.6 µM (active) in test [14]; 45.8 µM (active) in test [16]; 75 µM (active) in test [19].

A word on the AC50: it is the midpoint of the concentration-response curve, whichever way the signal moves.
